Source: PubChem BioAssay (Sanford-Burnham Center for Chemical Genomics)
C8 TRAIL sens = viability loss with TRAIL in NB7+C8 cells, primary screen, TRAIL sensitizer project, cell-based, ATPlite luminescence | inhibition (viability loss, TRAIL sensitization), % at 10 µM | AID 624354, 2012 | actives 1% (n = 360,000);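 active = compounds causing at least 50% loss of cell viability in the single-dose screen, relative to plate controls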
SENP8 block-1 = SENP8 protease inhibitors, primary screen, biochemical, luminescence; Sentrin-specific protease 8 (Homo sapiens), Q96LD8; purified SENP8, Z-RLRGG-aminoluciferin cleavage; inhibition, % at 10 µM; actives 1.2% (n = 330,000); AID 2540, 2010; in the data active = inhibition above about 50%
SENP7 block = SENP7 protease inhibitors, primary screen, biochemical, luminescence, uHTS. AID 434973, 2010. recombinant SENP7, Z-RLRGG-aminoluciferin luminescence, 40 min. inhibition, % at 5 µM. actives 1.5% (n = 330,000). Sentrin-specific protease 7 (Homo sapiens), Q9BQF6;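 active = inhibition above about 50% at the single test dose, limit read from the data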;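 also: plate controls were DMSO with enzyme for no effect and no enzyme buffer wells for full effect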
SENP6 block = SENP6 protease inhibitors, primary screen, biochemical, luminescence, uHTS; Sentrin-specific protease 6 (Homo sapiens), Q9GZR1; Recombinant SENP6 catalytic domain, aminoluciferin luminescence; inhibition, % at 10 µM; actives 1.8% (n = 330,000);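 active = inhibition above about 50% at the single tested dose, limit read from the data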;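 also: plate controls were DMSO wells with enzyme for no effect and DMSO wells lacking enzyme for full effect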
Target sequence (Q9GZR1 628-1112 limits assumed): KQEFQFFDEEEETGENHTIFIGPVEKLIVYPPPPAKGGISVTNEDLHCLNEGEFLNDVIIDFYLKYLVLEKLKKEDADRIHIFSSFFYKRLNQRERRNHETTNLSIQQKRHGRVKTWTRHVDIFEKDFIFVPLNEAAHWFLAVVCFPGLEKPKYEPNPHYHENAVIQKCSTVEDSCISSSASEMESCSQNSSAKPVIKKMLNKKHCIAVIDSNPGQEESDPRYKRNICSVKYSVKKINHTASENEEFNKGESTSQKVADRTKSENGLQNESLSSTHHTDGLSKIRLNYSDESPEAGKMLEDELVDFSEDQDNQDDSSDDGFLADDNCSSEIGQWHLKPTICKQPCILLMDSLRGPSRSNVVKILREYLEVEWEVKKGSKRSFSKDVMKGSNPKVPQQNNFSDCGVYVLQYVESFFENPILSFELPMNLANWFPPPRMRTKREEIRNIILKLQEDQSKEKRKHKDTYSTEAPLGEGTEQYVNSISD
PPC-1+TRAIL kill = compounds killing PPC-1 cancer cells with TRAIL present, primary screen, TRAIL potentiator project, ATPLite luminescence, uHTS; PPC-1 cells + TRAIL, ATPLite viability luminescence; cell killing (% activity), % at 4 µM or 5 µM; actives 0.41% (n = 220,000);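 active = cell killing above 50% in the first pass at 4 µM, then a duplicate retest at 5 µM averaging 50% or more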;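 also: plate controls were cells with TRAIL plus DMSO for no effect and medium-only wells lacking cells for full effect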
SENP8 block-2 = human SENP8 protease inhibitors, primary screen, biochemical, fluorescence, Nedd8 protein substrate, uHTS; recombinant SENP8; inhibition, % at 20 µM; Sentrin-specific protease 8 (Homo sapiens), Q96LD8; actives 0.64% (n = 360,000); AID 602440, 2012; in the data active = inhibition mostly above about 40%, no sharp cut-off; inactive = mostly below about 27%
PPC-1 tox = cytotoxicity in PPC-1 cells, confirmation, cytotoxicity control for TRAIL apoptosis potentiator project, cell-based, ATP content luminescence | cytotoxicity, % at 5 µM | actives 50% (n = 1,200) | shares compounds with PPC-1+TRAIL kill | PPC-1 viability, ATPlite luminescence, overnight;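 active = reconfirmed compounds whose average cytotoxicity reaches 50% or more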;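 also: 0% = DMSO-treated cells and 100% = wells holding medium but no cells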
SENP8 conf = SENP8 protease inhibitors, retest, confirmation, biochemical, luminescence, single concentration. shares compounds with SENP7 block. Recombinant SENP8, Z-RLRGG-aminoluciferin luminescence, 60 min. actives 40% (n = 6,200). inhibition, % at 12.5 µM;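 active = mean inhibition across replicates above about 50%, limit read from the data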
SENP6 conf = SENP6 protease inhibitors, confirmation, biochemical, luminescence, single concentration; shares compounds with SENP7 block; recombinant SENP6, Z-RLRGG-aminoluciferin luminescence; inhibition, % at 12.5 µM; actives 58% (n = 6,200); AID 488915, 2010
SENP7 conf = SENP7 protease inhibitors, retest, confirmation, biochemical, luminescence, single concentration; shares compounds with SENP7 block; recombinant SENP7, Z-RLRGG-aminoluciferin luminescence, 40 min; inhibition, % at 12.5 µM; actives 69% (n = 6,200); AID 488917, 2010
Casp3 SENP sel = caspase-3 protease inhibitors, confirmation, selectivity assay for SENP inhibitor project, biochemical, single concentration; shares compounds with SENP7 block; purified caspase-3, Z-DEVD-aminoluciferin luminescence, 60 min; inhibition, % at 12.5 µM; actives 60% (n = 6,200);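 active = mean inhibition above about 50%, limit read from the data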;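 also: plate controls were enzyme with DMSO for no effect and wells without caspase-3 for full effect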
Target sequence (P42574 28-227 limits assumed): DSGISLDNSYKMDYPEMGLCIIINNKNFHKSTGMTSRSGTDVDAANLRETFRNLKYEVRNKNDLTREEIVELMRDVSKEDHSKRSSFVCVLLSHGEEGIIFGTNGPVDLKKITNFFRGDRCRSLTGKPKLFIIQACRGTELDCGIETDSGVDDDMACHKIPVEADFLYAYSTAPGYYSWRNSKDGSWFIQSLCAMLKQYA
Luc interf = luminescence interference (SENP counter-screen); shares compounds with SENP7 block; Pre-incubated SENP8/Z-RLRGG-aminoluciferin, luciferase luminescence interference; inhibition, % at 12.5 µM; actives 39% (n = 6,200);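 active = mean inhibition above about 50% when retested at one dose, limit read from the data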;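 also: plate controls were DMSO wells with completed reaction for no effect and substrate without enzyme for full effect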
* marks the source's active call; other numbers are inactive results; i = inactive; nt = no result shown. Rows were chosen to be rich in hits. Some 3% of all compounds tested hit in one or more screens of this group.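 The calls were made as follows, unless noted: active = mean inhibition above about 50% in the one-dose retest (limit read from the data); inactive = the rest.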

SMILES | C8 TRAIL sens | SENP8 block-1 | SENP7 block | SENP6 block | PPC-1+TRAIL kill | SENP8 block-2 | PPC-1 tox | SENP8 conf | SENP6 conf | SENP7 conf | Casp3 SENP sel | Luc interf
CCC12CSc3nc(Cl)ccc3N1C(=O)C(=O)N2C (stereo not given) | -22.2 | nt | nt | nt | 15.6 | -4.7 | nt | nt | nt | nt | nt | nt
COc1ccc2nc(Nc3ccccc3OC)sc2c1 | 69.0* | 92.3* | 98.4* | 91.6* | 60.6* | 16.5 | 57.1* | 96.3* | 96.5* | 101.2* | 91.0* | 86.6*
O=[N+]([O-])c1ccc(/C=C/c2ccc3ccccc3n2)cc1 | 74.2* | 91.0* | 93.8* | 92.8* | 63.7* | 4.2 | 61.1* | 64.1* | 77.8* | 93.6* | 77.9* | 13.8
CCCCn1c(N)c(N(CCOC)C(=O)c2ccc(C)c(S(=O)(=O)N3CCCCC3)c2)c(=O)[nH]c1=O | -8.9 | -5.5 | 5.0 | -1.3 | nt | 10.6 | nt | nt | nt | nt | nt | nt
CCOc1ccc(OCc2cccc(C(=O)O)c2)cc1 | 83.7* | 96.1* | 100.4* | 98.6* | 58.9* | 16.4 | 58.5* | 10.2 | 100.3* | 103.4* | 99.3* | 97.8*
O=C1c2cccc(O)c2C(=O)c2c(O)cccc21 | nt | 0.7 | 11.6 | 7.5 | 12.3 | nt | nt | nt | nt | nt | nt | nt
Cc1ccc(/C=N/Nc2ccc3ccccc3n2)o1 | 65.2* | 85.0* | 88.3* | 78.7* | 51.5* | -457.4 | 57.7* | 92.8* | 92.8* | 100.0* | 91.7* | 85.1*
O=C(NC1CC1)c1ccc(-c2nc3ccccc3s2)s1 | 91.2* | 88.4* | 97.9* | 90.9* | 92.9* | -222.3 | 92.8* | 81.2* | 94.9* | 101.6* | 96.0* | 37.1
O=C1c2ccccc2-c2nnc(-c3ccc(O)cc3)cc21 | 49.9 | 96.0* | 100.5* | 98.9* | 68.7* | 4.9 | 64.2* | 95.1* | 94.2* | 101.4* | 96.2* | 15.7
Cc1cccc(NS(=O)(=O)c2ccc3[nH]c(=O)[nH]c3c2)c1C | 9.0 | 3.8 | 9.2 | -1.4 | nt | 10.0 | nt | nt | nt | nt | nt | nt
O=C(NCc1cc2ccccc2[nH]1)C1CCC(=O)N(CC2CCCCC2)C1 (stereo not given) | 1.4 | nt | nt | nt | nt | -187.2 | nt | nt | nt | nt | nt | nt
Cc1ccc(-c2cnc3cc(C)nn3c2)cc1 | 68.4* | 46.6 | 75.1* | 58.0* | 55.7* | -5.3 | 55.7* | 50.7* | 60.8* | 82.8* | 72.0* | 25.3
Cc1cnc(NC(=O)COc2ccccc2Cl)s1 | 77.4* | 77.3* | 92.1* | 89.8* | 60.0* | 12.7 | 58.8* | 65.9* | 90.6* | 98.8* | 89.9* | 30.0
Cc1ccc(C(=O)O/N=C/c2c(N3CCOCC3)n(C)c3ccccc23)cc1 | -3.4 | 13.4 | 9.1 | 16.2 | 39.6 | -2.0 | 19.3 | nt | nt | nt | nt | nt
O=C1C(c2ccnc3ccccc23)=C(O)c2ccccc21 | 89.1* | 38.9 | 96.9* | 64.4* | 83.8* | 61.8* | 85.6* | 85.7* | 86.4* | 96.7* | 94.3* | 87.8*
COCCCNC(=O)CCCN1C(=O)c2cccnc2Sc2ccccc21 | 6.0 | -5.4 | -7.0 | 1.6 | nt | 10.2 | nt | nt | nt | nt | nt | nt
COc1ccc(C(=O)Nc2c(C(C)(C)C)nn(C)c2C(C)(C)C)cc1 | -16.3 | 4.6 | -4.4 | -6.5 | 19.7 | 11.2 | nt | nt | nt | nt | nt | nt
O=C(NCC1(N2CCOCC2)CCCCC1)c1cccc(S(=O)(=O)N2CCc3ccccc3C2)c1 | -14.7 | 6.7 | 1.9 | 24.1 | 24.7 | 10.8 | nt | nt | nt | nt | nt | nt
O=C(/C=C\Nc1ccc2c(c1)OCO2)c1ccc2c(c1)OCO2 | 83.4* | 30.4 | 86.0* | -6.7 | 85.2* | -51.1 | 84.2* | 9.9 | 14.7 | -1.6 | 10.5 | -1.4
Cc1ccc(S(=O)(=O)Nc2cccc(C(=O)NCc3cccnc3)c2)cc1F | 25.9 | 14.5 | 0.9 | 1.8 | nt | -3.5 | nt | nt | nt | nt | nt | nt
CCc1nn2cc(-c3ccccc3)nc2s1 | 70.8* | 88.9* | 95.5* | 94.1* | 57.6* | 30.0 | 56.9* | -1.0 | 93.8* | 100.8* | 94.9* | 84.1*
CCCN1C(=O)/C(=C2\SC(N3CCCCC3)=NC2=O)c2ccccc21 | 42.6 | -46.7 | -16.0 | -5.6 | 31.3 | 35.8 | 15.6 | nt | nt | nt | nt | nt
NC(Cc1ccc(Cl)cc1)c1csc(NC(=O)NCCc2ccccc2)n1 (stereo not given) | 28.1 | nt | nt | nt | nt | 13.7 | nt | nt | nt | nt | nt | nt
COc1ccc2nc(-c3cccc(N)c3)[nH]c2c1 | 52.4* | 58.5* | 82.1* | 77.2* | 51.9* | -488.8 | 52.5* | 69.8* | 70.7* | 93.6* | 87.7* | 67.1*
Cc1ccc(-c2cc3c(nn2)-c2ccccc2C3=O)cc1 | 93.3* | 95.9* | 99.0* | 96.1* | 89.8* | 48.9* | 91.7* | 85.4* | 95.4* | 99.4* | 89.1* | 7.5
CCc1ccc(-c2ccc(C(=O)O)c(C)n2)cc1 | 2.6 | 34.2 | 28.0 | 42.4 | 2.9 | 22.2 | nt | nt | nt | nt | nt | nt
Cc1ccsc1/C=N/NC(=O)c1ccc2c(c1)OCCO2 | 75.6* | 65.4* | 83.1* | 79.1* | 54.1* | 7.1 | 62.8* | 84.0* | 79.4* | 95.2* | 90.4* | 80.6*
CCN(CC)C(=O)C(Sc1ccccc1)c1ccccc1 (stereo not given) | -4.4 | 3.8 | 7.7 | 1.2 | -0.5 | 3.2 | 2.1 | nt | nt | nt | nt | nt
O=C(Nc1nc2ccccc2[nH]1)c1ccc(Br)o1 | 43.9 | 0.7 | 20.9 | -30.2 | 25.1 | -65.8 | 23.8 | nt | nt | nt | nt | nt
Cc1cc(C)cc(COc2ccc3c(C)c(CC(=O)O)c(=O)oc3c2C)c1 | -8.0 | -3.1 | -4.1 | -8.6 | nt | -298.8 | nt | nt | nt | nt | nt | nt
